# Test results reported in PubChem BioAssay AID624058 (Broad Institute, 2012).
# Inconclusive results are not listed. Calls of active or inactive are those of the source. How the calls were made is not given here.
# Assay: EDDHA-treated Pseudomonas aeruginosa growth inhibition – OD600, ATCC 15692, cherry-pick, set 2, dose response (AID 624058)
# Conditions: P. aeruginosa ATCC 15692 with EDDHA, OD600, 24-30 h; series mostly up to 50 µM
row,SMILES,outcome
1,O=[N+]([O-])c1ccc(N2CCCC2)nc1,inactive
2,Cn1cccc1C(C#N)c1cccc(F)c1C#N (centres undefined),inactive
3,Cc1ccc(S(=O)c2ccc(C)cc2)cc1,inactive
4,CCOc1ccc(-n2cccc2C=O)cc1,inactive
5,O=C1C2C(C(=O)N1Cc1ccco1)C1C=CC2C12CC2 (centres undefined),inactive
6,O=CN(c1ccccc1)c1ccc2ccccc2c1,inactive
7,COc1ccccc1C(C#N)c1cccc(Cl)n1 (centres undefined),inactive
8,N#C/C(=C/c1ccco1)c1nc2ccccc2s1,inactive
9,CCOC(=O)N1CCN(c2ccc(Cl)cc2)CC1,inactive
10,CCOC(=O)c1ccc(-c2ccc(CO)o2)cc1,inactive
11,O=[N+]([O-])c1ccc(N2CCCCC2)nc1,inactive
12,CCOC(=O)/C=C(\C)Sc1cc(=O)oc2ccccc12,inactive
13,N#Cc1cc(-c2ccccc2)cnc1Cl,inactive
14,CCCNS(=O)(=O)c1ccc(OC)c(Cl)c1Cl,inactive
